Experimental findings from PubChem BioAssay (NCI) are described below.

About 83,000 compounds went through this panel and 20% of them were active in at least one assay; those are over-represented in the sample as a whole.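 In brief: 96-well plates, 48 h treatment, single concentration, percent growth endpoint.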 Values without a mark were called inactive. Calls of active or inactive are those of the source. Rule for the calls: active = growth percent below 10; inactive = the rest.

Among the test systems are SK-MEL-2 melanoma; EKVX NSCLC; SN12C renal; UO-31 renal; TK-10 renal; ACHN renal; CAKI-1 renal; A498 renal; CCRF-CEM leukemia; MOLT-4 leukemia; SR leukemia; RPMI-8226 leukemia; OVCAR-8 ovarian; OVCAR-5 ovarian; OVCAR-4 ovarian; SK-OV-3 ovarian; IGROV1 ovarian; OVCAR-3 ovarian; HS 578T breast; NCI/ADR-RES ovarian.
Assay in all cases: NCI-60 one-dose screen, 48 h (100 = growth as untreated, 0 = no growth, -100 = all killed)
What all share (conditions): 10 µM

As for `COc1ccc(C(=O)N2C=Cc3ccccc3C2C#N)cc1` (stereo not given), the growth in the test on SK-MEL-2 melanoma was 101%; in the test with EKVX NSCLC, 99.4%; with SN12C renal, 89.3%; in the test on UO-31 renal, 73.9%; in the test with TK-10 renal it was 100%; with ACHN renal it was 96.4%. In addition, the growth is 87.3% in the test on CAKI-1 renal; 91.1% with A498 renal; 92.7% in the test on CCRF-CEM leukemia; 83.4% with MOLT-4 leukemia; 88.8% with SR leukemia; 94.9% with RPMI-8226 leukemia. Also, the growth is 100% with OVCAR-8 ovarian; 102% in the test with OVCAR-5 ovarian; 102% with OVCAR-4 ovarian; 97.5% in the test on SK-OV-3 ovarian; 114% in the test on IGROV1 ovarian; 105% in the test on OVCAR-3 ovarian. For the same molecule, the growth in the test with HS 578T breast was 96.9%; in the test with NCI/ADR-RES ovarian, 95.6%.

With `Cc1cc(CCNC=O)c(C)c2c1sc1ccccc12`, the growth in the test on SK-MEL-2 melanoma is 109%; in the test on EKVX NSCLC it was 56.6%; with SN12C renal, 79.7%; in the test on UO-31 renal it was 91.2%; in the test with TK-10 renal, 94.4%; with ACHN renal, 99.8%. Moreover, the growth was 80.7% with CAKI-1 renal; 72.8% in the test with A498 renal; 84% in the test with CCRF-CEM leukemia; 94.5% with MOLT-4 leukemia; 89.4% in the test with SR leukemia; 92.4% in the test on RPMI-8226 leukemia. For the same molecule, the growth in the test on OVCAR-8 ovarian is 97.9%; in the test on OVCAR-5 ovarian, 82.4%; in the test with OVCAR-4 ovarian, 85%; with SK-OV-3 ovarian, 104%; in the test on IGROV1 ovarian, 122%; in the test on OVCAR-3 ovarian, 111%. For the same molecule, the growth in the test with HS 578T breast was 54%; in the test on NCI/ADR-RES ovarian, 97.8%.

Turning to `CCCN1CN2C(=O)N3CN(CCC)CN4C(=S)N(C1)C2C34` (stereo not given), the growth in the test with SK-MEL-2 melanoma was 102%; with EKVX NSCLC, 95.2%; in the test with SN12C renal, 100%; with UO-31 renal, 94.6%; in the test on TK-10 renal it was 93.2%; with ACHN renal, 94.4%. Besides, the growth in the test with CAKI-1 renal was 90.4%; with A498 renal it was 108%; in the test with CCRF-CEM leukemia it was 94.9%; with MOLT-4 leukemia, 103%; in the test with SR leukemia it was 79.3%; in the test with RPMI-8226 leukemia, 105%. For the same molecule, the growth is 108% with OVCAR-8 ovarian; 95.2% in the test on OVCAR-5 ovarian; 103% in the test on OVCAR-4 ovarian; 86.1% in the test on SK-OV-3 ovarian; 99.3% in the test on IGROV1 ovarian; 103% in the test on OVCAR-3 ovarian. Also, the growth in the test on HS 578T breast was 113%; in the test with NCI/ADR-RES ovarian, 103%.

Consider `O=C1/C=C/[C@@H](O)[C@@H]2C[C@@H](O)C[C@H]2/C=C/CCC[C@H](CCc2ccc(NC(=S)Nc3ccc4c(c3)C(=O)OC43c4ccc(O)cc4Oc4cc(O)ccc43)cc2)O1`, for which the growth was -9.15% (active) in the test with SK-MEL-2 melanoma; 12.7% in the test with EKVX NSCLC; 10.1% in the test with SN12C renal; 11% with UO-31 renal; -21.2% (active) in the test on TK-10 renal; 14.9% in the test with ACHN renal. Moreover, the growth with CAKI-1 renal is 22.2%; in the test on A498 renal, -29.7% (active); in the test on CCRF-CEM leukemia it was -2.59% (active); with MOLT-4 leukemia it was -8.92% (active); in the test with SR leukemia, 6.14% (active); in the test on RPMI-8226 leukemia it was 12.3%. Further, the growth was 10.5% in the test with OVCAR-8 ovarian; 17.9% in the test on OVCAR-5 ovarian; 23.4% in the test on OVCAR-4 ovarian; 32.1% in the test with SK-OV-3 ovarian; 25.7% in the test on IGROV1 ovarian; -0.249% (active) in the test with OVCAR-3 ovarian. Moreover, the growth was 39.8% in the test with HS 578T breast and 10.9% with NCI/ADR-RES ovarian.

Consider `CN1C(=O)C2(Nc3cc(Cl)ccc3S2)c2cc(Cl)ccc21` (stereo not given), for which the growth is 108% in the test with SK-MEL-2 melanoma; 79.2% with EKVX NSCLC; 82.2% in the test on SN12C renal; 56.9% with UO-31 renal; 125% in the test with TK-10 renal; 92.3% with ACHN renal. Also, the growth was 82.2% with CAKI-1 renal; 73% in the test on A498 renal; 71.6% with CCRF-CEM leukemia; 82.5% in the test on MOLT-4 leukemia; 70.6% in the test on SR leukemia; 80.4% with RPMI-8226 leukemia. In addition, the growth with OVCAR-8 ovarian is 97.4%; in the test with OVCAR-5 ovarian it was 107%; with OVCAR-4 ovarian, 70.3%; with SK-OV-3 ovarian, 96.1%; in the test with IGROV1 ovarian, 102%; in the test on OVCAR-3 ovarian it was 95.9%. The figures for the growth with HS 578T breast and with NCI/ADR-RES ovarian were 91.1% and 93.6%, respectively.

`CC(C)c1cc(N=O)cc(C(C)C)c1O`: the growth is 107% in the test with SK-MEL-2 melanoma; 105% with EKVX NSCLC; 94.2% in the test with SN12C renal; 90.2% in the test on UO-31 renal; 115% in the test on TK-10 renal; 98.6% with ACHN renal. Besides, the growth in the test with CAKI-1 renal was 95.2%; in the test on A498 renal, 108%; with CCRF-CEM leukemia, 101%; in the test with MOLT-4 leukemia it was 89.1%; with SR leukemia, 106%; in the test on RPMI-8226 leukemia, 93.5%. Besides, the growth is 103% with OVCAR-8 ovarian; 97.2% in the test on OVCAR-5 ovarian; 104% in the test with OVCAR-4 ovarian; 109% in the test on SK-OV-3 ovarian; 121% in the test with IGROV1 ovarian; 110% with OVCAR-3 ovarian. The growth in the test with HS 578T breast was 107%; in the test on NCI/ADR-RES ovarian, 99.8%.

Regarding `O=C(CSc1nccc(Nc2cccc3ccccc23)n1)c1ccc(Cl)cc1`, the growth in the test on SK-MEL-2 melanoma is 102%; with EKVX NSCLC it was 76.9%; in the test with SN12C renal, 82.6%; in the test on UO-31 renal, 49.8%; in the test on TK-10 renal it was 112%; in the test with ACHN renal it was 91.7%. For the same molecule, the growth was 60.3% with CAKI-1 renal; 105% with A498 renal; 83.1% with CCRF-CEM leukemia; 88.1% with MOLT-4 leukemia; 90.9% in the test with SR leukemia; 80% with RPMI-8226 leukemia. Moreover, the growth is 92.3% with OVCAR-8 ovarian; 87.4% in the test on OVCAR-5 ovarian; 98.7% in the test with OVCAR-4 ovarian; 86.4% with SK-OV-3 ovarian; 69% in the test with IGROV1 ovarian; 99.5% with OVCAR-3 ovarian. In addition, the growth with HS 578T breast was 99.7%; in the test on NCI/ADR-RES ovarian it was 93.7%.
